Experimental findings from PubChem BioAssay AID1031 (Columbia University Molecular Screening Center, 2008) are described below.

The list shows a part of the results. A number with no mark means an inactive call. The rule behind the calls is not given here.

The experiment deals with Tyrosine-protein phosphatase non-receptor type 22 (Homo sapiens) (UniProt Q9Y2R2). In words: LYP phosphatase activation, single-dose recheck – biochemical, DiFMUP fluorescence, single concentration, confirmation (AID 1031). The conditions noted are these: Recombinant LYP, at 2 µM, active compounds read high, zero set by plate's median compound well.
Chain of Tyrosine-protein phosphatase non-receptor type 22 (Homo sapiens) (Q9Y2R2 whole entry, looked up): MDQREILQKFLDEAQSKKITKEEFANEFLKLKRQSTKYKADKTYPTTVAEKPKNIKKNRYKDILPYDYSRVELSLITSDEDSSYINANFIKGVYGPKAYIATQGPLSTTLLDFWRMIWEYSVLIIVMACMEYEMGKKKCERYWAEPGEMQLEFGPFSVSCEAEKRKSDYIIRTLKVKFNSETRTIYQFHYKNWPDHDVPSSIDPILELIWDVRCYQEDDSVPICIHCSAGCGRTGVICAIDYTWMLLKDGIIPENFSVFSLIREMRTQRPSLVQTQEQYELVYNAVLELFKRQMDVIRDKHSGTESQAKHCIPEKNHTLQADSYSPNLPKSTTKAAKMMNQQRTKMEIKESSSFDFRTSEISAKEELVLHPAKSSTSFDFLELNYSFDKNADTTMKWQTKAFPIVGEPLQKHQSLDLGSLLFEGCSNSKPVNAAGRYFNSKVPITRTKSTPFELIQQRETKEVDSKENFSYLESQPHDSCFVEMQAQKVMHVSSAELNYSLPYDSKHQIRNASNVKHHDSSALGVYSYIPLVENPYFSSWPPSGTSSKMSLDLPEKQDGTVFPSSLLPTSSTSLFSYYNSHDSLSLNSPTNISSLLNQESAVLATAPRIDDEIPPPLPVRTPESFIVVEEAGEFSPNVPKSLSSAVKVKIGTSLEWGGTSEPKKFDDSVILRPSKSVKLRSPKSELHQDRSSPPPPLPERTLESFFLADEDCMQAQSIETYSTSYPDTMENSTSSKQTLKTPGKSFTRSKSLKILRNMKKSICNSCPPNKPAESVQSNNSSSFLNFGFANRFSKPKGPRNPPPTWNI

`N#CCCn1ncc2ccccc21`: the activation was 5.5%.

With `Cc1ccccc1NC(=O)c1cc(S(=O)(=O)N2CCOCC2)cs1`, the activation is -3.6%.
